# KB-V1 cytotox: KB-V1 MDR subline cytotoxicity; KB-V1 MDR cells viability, CellTiter-Glo, 72 h; Potency, µM (series often up to 46.1 µM), usual class: cytotoxic; hit rate 3.4% among 400,000; AID 1347076; further: nearly all actives have a fitted effect of over 60% in size
#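 KB-V1 cells (P-gp-expressing MDR subline of KB-3-1) in phenol-red-free DMEM with 10% FBS were exposed to library compounds over a concentration series for 72 h at 37 degrees C. Viability read by CellTiter-Glo luminescence; concentration-effect curves fitted after normalization.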
# HT1080NT lethal: kills 2HG-producing HT-1080-NT fibrosarcoma cells | HT-1080-NT fibrosarcoma viability, CellTiter-Glo ATP luminescence, 48 h | Potency, µM (titrated, usually from 46.1 µM), for inactives: at the top dose activity, negative = less viability, hits mostly cytotoxic | hit rate 1.6% among 360,000;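 further: NT is the 2HG producing partner of a matched IDH1 knockdown line; 0% = DMSO-treated cells and -100% = media-only wells without cells; nearly all actives have a fitted effect of over 55% in size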
#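 HT-1080-NT; 750 cells/well; 5% FBS RPMI; 48 h compound, 37 degrees C; CellTiter-Glo luminescence; curve fitting and curve-class assignment.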
# DT40 TDP1 no CPT: qHTS for Inhibitors of human tyrosyl-DNA phosphodiesterase 1 (TDP1): qHTS in cells in absence of CPT. Potency, µM (doses to about 46.2 µM), for inactives: at the top dose activity change, negative = growth inhibition, usual class: inhibitors. DT40 Tdp1-/- hTDP1 cells, no CPT, ATP luminescence, 48 h. hit rate 15% among 420,000. AID 686978, 2013; further: nearly all actives have a fitted effect of over 55% in size
#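 Growth of hTDP1-complemented DT40 Tdp1-knockout cells is measured by ATP luminescence after at least 48 hr compound exposure at 37 °C, with DMSO substituting for the 20 nM CPT used in the parallel screen.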
# HT1080 IDH1KD tx: kills HT-1080 cells with IDH1 knockdown | HT-1080 IDH1 knockdown viability, ATP luminescence, 48 h | Potency, µM (doses to about 46.1 µM), for the others: top-dose activity, negative = toxicity, hits mostly cytotoxic | hit rate 2% among 360,000;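 further: 0% = DMSO wells and -100% = cell-free medium wells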
#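 Knockdown cells (IDH1KD HT-1080) received compounds 2 h after plating at 750 cells/well and were kept 48 h at 37 °C in 5% FBS RPMI. A CellTiter-Glo luminescence read gave % activity for curve fitting.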
# TDP1 cell CPT: DT40-hTDP1 cell growth loss with CPT; Potency, µM (top dose mostly 46.2 µM), for the others: at the top dose activity change, negative = growth inhibition, usual class: inhibitors; hit rate 12% among 420,000; AID 686979; chicken DT40 Tdp1-/-;hTDP1 cells + 20 nM CPT, ATP luminescence, 48 h; further: nearly all actives have a fitted effect of over 55% in size
#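 Cell growth measured by CellTiter-Glo luminescence after a minimum 48 h, 37 C compound exposure with 20 nM CPT in Tdp1-knockout DT40 cells stably expressing hTDP1, seeded 400/well; qHTS titration format.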
# KB-3-1 tox: KB-3-1 parental cell cytotoxicity; KB-3-1 viability, CellTiter-Glo ATP luminescence, 72 h; Potency, µM (top dose mostly 46.1 µM), most hits filed as cytotoxic; hit rate 1.4% among 400,000; AID 1347075; further: nearly all actives have a fitted effect of over 60% in size
#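 Multi-concentration cytotoxicity screen in KB-3-1 cells grown in DMEM lacking phenol red with 10% FBS. After 72 h at 37 °C with compound, ATP-dependent luminescence was recorded.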
# The depositor's hits bear a star; i = inactive; ? = inconclusive; . = not tested or not shown; [ ] = remark or other dose. Hits are enriched below; roughly 19% of the tested compounds scored in any of these assays. The call rests on the fitted dose curve; in most records, active means well fitted curve in the direction sought with a large enough effect; inconclusive means small, poorly fitted or top-dose-only effect, or another doubt; inactive means no such curve, though single readings can be large; an effect the other way counts as inactive or inconclusive. Unless noted, on the % scale 0 is the no-effect control and ±100 the full control effect; potency means the concentration at half of the fitted maximal effect.
SMILES,KB-V1 cytotox,HT1080NT lethal,DT40 TDP1 no CPT,HT1080 IDH1KD tx,TDP1 cell CPT,KB-3-1 tox
O=C(/C=C/c1cc(Br)ccc1F)OCC(=O)N1CCCC1,i,4%,4%,1%,-2%,i
COc1ccc(Cl)cc1C(=O)n1cnc2ccccc21,i,-2%,6%,2%,-14%,?
COC(=O)c1cccc(S(=O)(=O)N(Cc2ccco2)Cc2cc3cc(OC)ccc3[nH]c2=O)c1,16µM*,-28%,?,-28%,29µM*,i
Oc1ccc(/C=N/N=C/c2ccc(O)cc2)cc1,?,9%,-2%,-1%,-12%,i
Cc1ccc(C)c(CN2C(=O)C(O)(c3c[nH]c4ccccc34)c3ccccc32)c1 (stereo unspecified),i,.,23µM*,.,29µM*,?
CN1N/C(=C\c2ccccc2)N=C2C(=O)N(C)C(=O)N=C21,i,.,?,.,1.4µM*,i
O=C(NCCCN1CCOCC1)c1cccc(S(=O)(=O)Nc2ccccc2Cl)c1,i,-5%,0%,-13%,-14%,i
Cn1cc(-c2coc3c(C(=O)NCc4cccnc4)cccc23)cn1,i,1%,23µM*,-1%,?,i
Cc1cc(Cl)cc(C)c1OCCn1ccnc1,?,-11%,5.2µM*,-23%,5.2µM*,?
Cc1ccc(Cl)cc1-c1cc(C(=O)N2CCc3ccccc3C2)[nH]n1,i,-2%,?,-7%,16µM*,i
CCOc1ccc(N/C(N)=N/c2nc(C)cc(C)n2)cc1,i,-17%,26µM*,-1%,21µM*,i
CC(c1ccccc1)N(CC(=O)NC1CCCCC1)S(=O)(=O)c1cccc(C(F)(F)F)c1 (stereo unspecified),?,-21%,16µM*,-20%,?,i
COc1ccc(NC(=O)C2CCCN2S(=O)(=O)c2cccc3cccnc23)cc1OC (stereo unspecified),i,7%,?,3%,6%,i
CCOC(=O)c1c(NC(NC(C)=O)C(Cl)(Cl)Cl)sc2c1CCCC2 (stereo unspecified),i,?,?,-29%,16µM*,?
CCOC(=O)N1CCN(C(=O)c2cc3c(=O)[nH]c4ccccc4c3s2)CC1,i,2%,16µM*,10%,?,i
CC(C)C[C@H](NC(=O)c1[nH]cnc1C(=O)Nc1ccc(CNC(=O)OC(C)(C)C)cc1)C(=O)OCc1ccccc1,?,?,15µM*,-24%,?,i
CC(=O)Nc1cccc(NC(=O)c2cccc(OCc3ccccc3)c2)c1,i,-17%,18µM*,-14%,21µM*,i
CC(NC(=O)C(=O)NCCc1c[nH]c2ccccc12)c1ccccc1 (stereo unspecified),i,5%,-5%,3%,?,i
COc1ccc(S(=O)(=O)Nc2cccc3ccc(O)cc23)cc1,?,3.3µM*,7.3µM*,5.2µM*,6.5µM*,15µM*
CCC(=O)OCCCNc1nc(-c2ccc(Cl)cc2)nc2ccccc12,i,.,?,.,?,i
CCN(CC)C(=O)c1cc(C(C)(C)C)c(O)c(C(C)(C)C)c1,i,6%,?,-11%,?,i
C[C@@H]1CN(Cc2ccc3c(c2)CN(Cc2cccc4c2OCO4)CCO3)C[C@H](C)O1,.,.,-14%,.,13%[9.04 µM],.
O=S(=O)(Nc1ccc(-n2cccc2)cc1)c1ccccc1,i,-3%,?,-15%,?,i
CCCc1nc2ccccc2n1C(CCSC)C(=O)NC(C)(C)C (stereo unspecified),i,-2%,?,11%,-18%,i
CC(C)C[C@@H](CN1CCC[C@@H]1CN1C(=O)C(=O)NC[C@@H]1Cc1ccc(O)cc1)N1C[C@H](Cc2ccc(O)cc2)N(CC2CCCCCC2)C(=O)C1=O,i,-4%,-22%,2%,3%,i
SMILES,KB-V1 cytotox,HT1080NT lethal,DT40 TDP1 no CPT,HT1080 IDH1KD tx,TDP1 cell CPT,KB-3-1 tox
COCCNC(=O)CCC(=O)N1Cc2cccc(OC)c2Oc2ncccc21,i,.,?,.,1%,i
COc1cc(C(=O)N2CCN(CCc3ccccn3)CC2)cc(OC)c1OC,i,.,-18%,.,3%,i
CC(NC(=O)CSc1n[nH]c(-c2ccccc2Cl)n1)c1nc2ccccc2n1C (stereo unspecified),i,.,-21%,.,-9%,i
CC(C)[C@H](N)c1nnc(SCC(=O)c2ccc(Cl)cc2)o1,i,5%,13µM*,-2%,12µM*,i
Cc1ccc(F)cc1NC(=O)Nc1cc(C(C)(C)C)nn1C,i,3%,-14%,1%,12%,i
Cc1ccc(-c2noc(CN(C(=O)COc3cc(C)cc(C)c3C)C(C)C)n2)cc1,i,.,?,.,23µM*,i
COc1ccc(NC(=O)c2cccc3c2C(=O)c2ccc(-c4cnc(OC)nc4)cc2S3(=O)=O)cc1,i,-1%,-19%,0%,-18%,i
CNC(=O)C12CC3CC(C1)CC(c1ccc(C)cc1)(C3)C2,i,-1%,-24%,1%,-11%,i
O=C(c1ccc(S(=O)(=O)c2cccc(Cl)c2)c([N+](=O)[O-])c1)N1CCN(c2ccccn2)CC1,?,9.2µM*,2.3µM*,21µM*,2.6µM*,?
[2H]C(CCOS(N)(=O)=O)c1ccc(C(C)(C)C)cc1 (stereo unspecified),i,-2%,21µM*,-4%,21µM*,i
CCCCN(C)S(=O)(=O)c1ccc(C(=O)N(CCN(C)C)c2nc3ccc(C)cc3s2)cc1,i,-7%,-17%,-6%,-16%,i
CCOc1ccc(OCCC(=O)NNC(=O)c2cc(OC)c(OC)c(OC)c2)cc1,i,3%,0%,0%,2%,i
CCc1nnc(NC(=O)c2cccc(S(=O)(=O)N3CCN(C(C)=O)CC3)c2)s1,?,0%,1%,2%,1%,i
CCOC(=O)Cn1c(=O)n(CC2CCCO2)c2nc(-c3ccccc3OC)nc(C(N)=O)c21 (stereo unspecified),.,.,-16%,.,-21%,.
COc1ccc2c(c1)-c1nc(-n3ncc(C(=O)N(C)C(C)c4ccon4)c3C3CC3)ncc1CC2 (stereo unspecified),.,.,?,.,-20%[9.04 µM],.
COCCn1c(SCC(=O)NCc2ccc(F)cc2)nc2ccccc21,i,8%,-16%,2%,1%,i
